According to PubChem BioAssay:
The source made the active and inactive calls. Unless noted, no rule for the calls is given here.

Experiments:
[1] = A549 cell viability effects, profiling panel, calcein-AM fluorescence, 48 h, basal (AID 1162); details: higher = more signal; also: test concentration not given here
[2] = adipocyte viability effects, profiling panel, cell-based, 3T3-L1 adipocytes, calcein-AM fluorescence, 48 h, basal (AID 1163); details: 3T3-L1 adipocytes viability, higher = more signal; also: test concentration not given here
[3] = HepG2 cell viability effects, profiling panel, calcein-AM fluorescence, 48 h, basal (AID 1164); details: higher = more signal; also: test concentration not given here
[4] = MM1S cell viability effects, profiling panel, calcein-AM fluorescence, 48 h, basal (AID 1165); details: higher = more signal;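 also: viability of MM1S multiple myeloma cells under basal unstimulated conditions; test concentration not given here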
[5] = basal RPMI8226 viability, no added stimulus, profiling panel, cell-based, calcein-AM fluorescence, 48 h, PK04 Diversity Set (AID 1166); details: RPMI8226 myeloma viability, higher = more signal;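 also: cells grown under basal conditions without added stimulus; test concentration not given here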
[6] = basal HepG2 mitochondrial membrane potential changes, profiling panel, cell-based, JC-1 fluorescence, 24 h, 100 nL compound (AID 1167); details: higher = more signal; also: test concentration not given here
[7] = basal 3T3-L1 adipocyte mitochondrial potential changes, profiling panel, cell-based, JC-1 fluorescence, 3T3-L1 adipocytes, 24 h, 100 nL compound (AID 1168); details: JC-1 mitochondrial fluorescence, higher = more signal, called active from +8 up or from −8 down; also: test concentration not given here
[8] = basal RPMI8226 mitochondrial membrane potential changes, profiling panel, cell-based, JC-1 fluorescence, 24 h, 100 nL compound (AID 1169); details: RPMI8226 myeloma, JC-1 mitochondrial potential fluorescence, higher = more signal; also: test concentration not given here
[9] = basal MM1S mitochondrial membrane potential changes, profiling panel, cell-based, JC-1 fluorescence, 24 h, 100 nL compound (AID 1170); details: higher = more signal; also: test concentration not given here
[10] = A549 lung cancer cell viability effects, profiling panel, resazurin fluorescence, 24 h, PK04 Diversity Set (AID 1171); details: higher = more signal, called active from +8 up or from −8 down; also: test concentration not given here
[11] = HepG2 liver cancer cell viability effects, profiling panel, resazurin fluorescence, 24 h, PK04 Diversity Set (AID 1172); details: higher = more signal; also: test concentration not given here
[12] = basal S. cerevisiae growth modulation, no modifier, primary screen, OD600, strain BY4716, 24 h, basal condition (AID 1173); details: OD600, 24 h, higher = more signal, called active from +8 up or from −8 down
[13] = MM1S myeloma cell viability, profiling panel, resazurin fluorescence, basal, 24 h, PK04 Diversity Set (AID 1174); details: higher = more signal, called active from +8 up or from −8 down;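 also: MM1S multiple myeloma cell line; test concentration not given here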
[14] = molecular target: Dihydroorotate dehydrogenase (quinone), mitochondrial (Plasmodium falciparum (isolate 3D7)) (UniProt Q08210); experiment: PfDHODH enzyme inhibitors, primary screen, biochemical, C-terminal His tag, absorbance 600 nm (AID 1175); details: DCIP absorbance 600 nm, higher = more signal, called active from +8 up or from −8 down;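 also: recombinant parasite enzyme with a five histidine tag at its C terminus; test concentration not given here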
[15] = P. aeruginosa biofilm formation inhibitors, primary screen, strain PAO1, LB-PBS medium, absorbance 600 nm (AID 1176); also: test concentration not given here; details: P. aeruginosa PAO1 growth/biofilm, A600, 12 h; higher = more signal
[16] = S. cerevisiae RM11-1a growth modifiers, primary screen, strain RM11-1a, OD600, basal, 24 h (AID 1177); details: OD600, 24 h, higher = more signal, called active from +8 up or from −8 down;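 also: cultures grown under basal conditions with no added stressor; test concentration not given here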
[17] = E. coli acrAB mutant growth effects, primary screen, E. coli filamentation inducers, strain DRC39, OD650, 24 h (AID 1178); details: higher = more signal, called active from +8 up or from −8 down;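 also: growth measured as culture turbidity by optical density at 650 nm; test concentration not given here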
[18] = E. coli acrAB mutant growth effects, primary screen, E. coli filamentation inducers, strain DRC39, OD650, 48 h (AID 1179);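 also: screen aims at cell division blockers that make cells filament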; details: E. coli DRC39 delta-acrAB growth, higher = more signal, called active from +8 up or from −8 down
[19] = RPMI8226 myeloma cell viability, profiling panel, resazurin fluorescence, basal, 24 h, PK04 Diversity Set (AID 1180); details: higher = more signal;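 also: RPMI8826 multiple myeloma cell line at 5000 cells per well; test concentration not given here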
[20] = molecular target: E3 ubiquitin-protein ligase XIAP (Homo sapiens) (UniProt P98170); experiment: XIAP binders, primary screen, biophysical, small-molecule microarray, fluorescence 635 nm (AID 1181); details: small-molecule microarray binding, higher = more signal;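 also: score merges 667 nm emission and signal to noise over triplicate slides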
Chain of E3 ubiquitin-protein ligase XIAP (Homo sapiens) (P98170 whole entry, looked up): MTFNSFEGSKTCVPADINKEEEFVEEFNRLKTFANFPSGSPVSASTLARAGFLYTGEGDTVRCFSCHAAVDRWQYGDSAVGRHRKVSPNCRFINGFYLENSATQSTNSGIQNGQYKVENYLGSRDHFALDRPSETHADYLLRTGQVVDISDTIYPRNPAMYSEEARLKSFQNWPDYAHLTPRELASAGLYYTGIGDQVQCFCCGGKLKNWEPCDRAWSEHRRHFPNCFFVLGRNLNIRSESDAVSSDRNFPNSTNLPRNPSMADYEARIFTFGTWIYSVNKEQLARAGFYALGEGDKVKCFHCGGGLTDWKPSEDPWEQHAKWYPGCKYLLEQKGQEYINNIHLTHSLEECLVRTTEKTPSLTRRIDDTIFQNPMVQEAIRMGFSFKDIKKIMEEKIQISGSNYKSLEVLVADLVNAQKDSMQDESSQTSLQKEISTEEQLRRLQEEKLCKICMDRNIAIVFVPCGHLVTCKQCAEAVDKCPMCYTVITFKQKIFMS

Chain of Dihydroorotate dehydrogenase (quinone), mitochondrial (Plasmodium falciparum (isolate 3D7)) (Q08210 whole entry, looked up): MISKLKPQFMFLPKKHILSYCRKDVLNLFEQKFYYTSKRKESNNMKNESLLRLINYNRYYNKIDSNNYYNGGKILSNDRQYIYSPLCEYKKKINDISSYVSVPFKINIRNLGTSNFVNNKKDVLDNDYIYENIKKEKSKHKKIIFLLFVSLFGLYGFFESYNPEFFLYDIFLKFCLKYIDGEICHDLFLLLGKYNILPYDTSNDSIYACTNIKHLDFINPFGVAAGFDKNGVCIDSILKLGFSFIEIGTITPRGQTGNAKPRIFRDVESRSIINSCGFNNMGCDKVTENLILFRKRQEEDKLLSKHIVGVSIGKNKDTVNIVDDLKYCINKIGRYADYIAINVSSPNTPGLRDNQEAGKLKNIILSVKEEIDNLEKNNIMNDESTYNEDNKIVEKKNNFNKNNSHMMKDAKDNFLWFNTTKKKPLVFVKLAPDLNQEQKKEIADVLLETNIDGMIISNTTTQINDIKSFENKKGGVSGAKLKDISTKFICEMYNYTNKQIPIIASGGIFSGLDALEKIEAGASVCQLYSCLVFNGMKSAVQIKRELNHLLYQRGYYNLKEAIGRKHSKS

Row | Structure (SMILES) | z-score [1] | z-score [2] | z-score [3] | z-score [4] | z-score [5] | z-score [6] | z-score [7] | z-score [8] | z-score [9] | z-score [10] | z-score [11] | z-score [12] | z-score [13] | composite z-score [14] | z-score [15] | z-score [16] | z-score [17] | z-score [18] | z-score [19] | composite z-score [20]
1 | CO[C@H]1COC(=O)CC=C[C@H](C)COC(=O)[C@@H](C)NC(=O)CC=C[C@@H]1C | -0.752 | 0.197 | -1.46 | 0.735 | -1.5 | 0.187 | -0.546 (inactive) | -0.111 | -0.609 | 0.0702 (inactive) | -0.251 | -0.695 (inactive) | 1.31 (inactive) | -0.412 (inactive) | -0.16 (inactive) | -0.652 (inactive) | 0.33 (inactive) | -1.21 (inactive) | 0.961 | 0.0297
2 | CCN1C(=O)[C@H]2[C@H]3[C@H](O)[C@H](O)CC(=NO[C@@H](C)c4cn([C@H](CO)Cc5ccccc5)nn4)[C@@H]3CC[C@H]2C1=O | -0.293 | 0.0248 | -0.644 | -1.59 | -0.784 | -0.559 | -1.49 (inactive) | 0.695 | 0.0117 | -0.499 (inactive) | -0.817 | 0.833 (inactive) | -0.866 (inactive) | -0.642 (inactive) | 0.135 (inactive) | 0.47 (inactive) | 0.121 (inactive) | -0.336 (inactive) | -0.504 | 0.0451
3 | O=c1n(Cc2cc3c(cc2Cl)OCO3)c(=O)n2n1CC[C@@H]1C(=NOC[C@@H](O)COCc3ccco3)[C@H]3O[C@H]3[C@@H](O)[C@@H]12 | -0.158 | -0.322 | 0.105 | 0.0423 | -0.552 | -0.611 | -1.6 (inactive) | 0.0236 | -0.211 | -0.127 (inactive) | -0.0975 | 0.919 (inactive) | -0.316 (inactive) | 0.634 (inactive) | 0.471 (inactive) | 0.716 (inactive) | -0.133 (inactive) | -0.527 (inactive) | -0.614 | -0.0252
4 | CCOC(=O)[C@H](Cc1ccccc1)NC(=O)CCC1CC(OC(=O)NCCc2ccc(F)cc2)CC2(CCCC(COC(=O)NCCOC)O2)O1 (stereo not given in full) | -0.153 | -0.41 | -0.981 | -3.38 | -1.7 | 0.0204 | 0.872 (inactive) | -0.326 | -1.48 | 0.042 (inactive) | -0.154 | -0.664 (inactive) | -0.195 (inactive) | -1.47 (inactive) | 0.487 (inactive) | 0.128 (inactive) | 1.21 (inactive) | 0.195 (inactive) | 0.673 | -0.242
5 | CCOC(=O)[C@H](CC(C)C)NC(=O)CCC1CC(OC(=O)NCCc2ccc(F)cc2)CC2(CCCC(COC(=O)NCC(c3ccccc3)c3ccccc3)O2)O1 (stereo not given in full) | 0.0775 | 0.0775 | -0.912 | -0.325 | 0.497 | -0.898 | -0.516 (inactive) | 0.872 | -0.019 | 0.171 (inactive) | 0.184 | -0.227 (inactive) | -0.345 (inactive) | 0.0649 (inactive) | 0.013 (inactive) | 0.126 (inactive) | 0.113 (inactive) | -1.1 (inactive) | 0.465 | -0.0994
6 | C=CC[C@@H]1C=C[C@H](ON=C(C)CCC(=O)OC[C@H]2O[C@H](c3ccccc3)C=C[C@@H]2Oc2ccc(OC)cc2)[C@@H](CO)O1 | 1.21 | -0.741 | -0.403 | -1.91 | -0.428 | -0.859 | 0.0616 (inactive) | 0.0738 | -1.02 | 0.524 (inactive) | 0.0276 | 0.31 (inactive) | -0.517 (inactive) | -0.582 (inactive) | 0.347 (inactive) | -0.0293 (inactive) | 0.741 (inactive) | 1.15 (inactive) | -0.212 | -0.0272
7 | CC(C)(C)N1C(=O)[C@H]2[C@H]3[C@H](O)[C@H](O)CC(=NOCc4ccccc4)[C@H]3CC[C@H]2C1=O | 0.156 | -0.503 | -1.11 | 0.166 | -0.946 | -0.736 | 0.536 (inactive) | -0.492 | 0.0361 | 0.727 (inactive) | -0.211 | -0.565 (inactive) | 0.0488 (inactive) | -0.192 (inactive) | -0.237 (inactive) | -0.786 (inactive) | 0.184 (inactive) | 0.332 (inactive) | 0.237 | -0.102
8 | CO[C@@H]1COC(=O)CC=C[C@@H](C)[C@@H]2C=C[C@H](O)[C@@H](COC(=O)CC=C[C@H]1C)O2 | 1.26 | 0.392 | 0.764 | 0.425 | 0.448 | 0.598 | 0.967 (inactive) | -0.31 | 0.658 | 0.0324 (inactive) | 0.807 | -1.65 (inactive) | 0.992 (inactive) | -0.0239 (inactive) | 0.765 (inactive) | -0.72 (inactive) | 0.619 (inactive) | 0.799 (inactive) | 0.366 | 0.0177
9 | O=c1n(-c2ccccc2)c(=O)n2n1CC[C@@H]1C(=NOCc3ccccc3)[C@H]3O[C@H]3[C@@H](O)[C@@H]12 | 0.172 | -0.915 | 0.251 | -0.232 | 0.169 | -0.406 | -0.78 (inactive) | -0.0915 | -0.531 | -1.08 (inactive) | -1.28 | -0.274 (inactive) | -0.503 (inactive) | -3.02 (inactive) | -0.0485 (inactive) | -0.249 (inactive) | -0.792 (inactive) | -0.604 (inactive) | -1.12 | -0.0026
